PubChem BioAssay (NCI)
About 83,000 compounds went through this panel and 20% of them were active in at least one assay; those are over-represented in the sample as a whole.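 Plates (96-well) were seeded with cells, treated with compound at one concentration, and incubated for 48 hours before percent growth was determined.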 Calls of active or inactive are those of the source. The calls were made as follows: active = growth percent below 10; inactive = the rest.

Tested on: HL-60(TB) leukemia
Assay: NCI-60 one-dose screen, 48 h (100 = growth as untreated, 0 = no growth, -100 = all killed)
Details: 10 µM unless noted

| Compound | growth |
| --- | --- |
| C/C(=C(\c1ccc(OCCN2CCOCC2)cc1)c1ccc(OC(=O)C2CCCCC2)cc1)c1ccc(Cl)cc1 | 96.4% (inactive) |
| O=C(NCCNc1nccc(-c2c(-c3cccc(O)c3)nc3sccn23)n1)c1ccc(N2CCOCC2)c(C(F)(F)F)c1 | 113% (inactive) |
| CCOC(=O)c1cc(C(=O)c2cc(OC)c(OC)c(OC)c2)n2c1ccc1c3cccnc3ccc12 | 13.3% (inactive) |
| C=C(C)[C@@H]1CC[C@]2(C(=O)N3CCN(C)CC3)CC[C@]3(C)[C@H](CC[C@@H]4[C@@]5(C)CC(CCCNC(C)=O)(CCCNC(C)=O)[C@H](OC(C)=O)C(C)(C)[C@@H]5CC[C@]43C)[C@@H]12 | 94% (inactive) |
| Cc1cccc2c1C[C@@]1(C2=O)C(c2ccc(C(C)(C)C)cc2)=NOS1=O (stereo not given in full) | 100% (inactive) |
| Cc1ccc(OC(=O)c2ccccc2)cc1 | 103% (inactive) |
| CN(C)CCNC(=O)c1cc2c3cc(Cl)ccc3[nH]c2c2ncccc12 | -64.8% (active) |
| CC(C)(C)CC(C)(C)Nc1c(-c2ccc(C(F)(F)F)cc2)nc2cnccn12 | 79.4% (inactive) |
| C=CC[n+]1c(/C=C/C=C2\N(C)c3ccccc3C2(C)C)sc2ccc(OC)cc21 | -21% (active) |
| NC(N)=N/N=C(/c1ccccc1)c1ccccc1F | -47% (active) |
| CCC(C#N)(CC)c1ccccc1 | 102% (inactive) |
| O=C1SCN(Cc2ccccc2)CN1Cc1ccccc1 | 70.7% (inactive) |
| CCCCCCCC/C=C/CCCCCCCC1=NCC[N+]1(CCO)CCO | 31.7% (inactive) |
| CC(C)(Cl)CCC1=C(Cl)C(=O)c2ccccc2C1=O | -10.1% (active) |
| Cc1nc2c3c(-c4ccccc4)c(-c4ccccc4)oc3ncn2n1 | 91.4% (inactive) |
| O=C(N/N=C\c1c(O)ccc2ccccc12)C1CC1 | 1.22% (active) |
| CCCCCc1c(C)[nH]c(/C=C2\N=C(c3ccc[nH]3)C=C2Oc2ccc(OC)cc2)c1C | -39% [100 µM] (active) |
| CCOc1cc2ncc(C#N)c(Nc3ccc(F)c(Cl)c3)c2cc1NC(=O)/C=C/CN(C)C | -52.6% (active) |
| CCC(c1ccc(OC)cc1)C(CC)c1ccc(O)c(CN2CCCCC2)c1 (stereo not given) | 52.6% (inactive) |
| CC(=O)OC[C@H]1OC(Sc2sc(C(=O)c3ccc(Br)cc3)c(N)c2-c2nc3ccccc3s2)[C@H](OC(C)=O)[C@@H](OC(C)=O)[C@H]1OC(C)=O (stereo not given in full) | 105% (inactive) |

| Compound | growth |
| --- | --- |
| CCCCCCCC/C=C\CCCCCCCC(=O)Oc1cccc2cccnc12 | 83.9% (inactive) |
| Cc1c2ccccc2nc2c1ccc1cccnc12 | 85.8% (inactive) |
| COc1ccc(S(=O)(=O)N2CCCCC2)cc1NC(=O)c1[nH]c(C)c2c1CCCCC2=O | -10.9% (active) |
| COc1ccc2[nH]c(=O)c(/C=C/C(=O)c3ccc(Nc4nccc(-c5ccc6ccccc6c5)n4)cc3)cc2c1 | 97.6% (inactive) |
| O=c1c2c(=NCCN3CCCC3)cc3c(=O)n(CCCN4CCOCC4)c(=O)c4c(-c5ccc(CN6CCCC6)cc5)cc(c(O)n1CCCN1CCOCC1)c2c4-3 | -36.5% (active) |
| COc1cc(/C=C/C(=O)c2ccc(Nc3nc(NCCO)nc(N4CCOCC4)n3)cc2)cc(OC)c1OC | -28.6% (active) |
| CCN(CCN(C)C)C(=O)CNCc1cc(C(N)=O)ccn1 | 88.7% (inactive) |
| COC(=O)Nc1nc2ccc(C(=O)c3cccs3)cc2[nH]1 | -45.1% (active) |
| Cc1cc(NC(=O)c2ccc(C)c(Nc3nccc(-c4cccnc4)n3)c2)cc(-n2cnc(C)c2)c1 | 22.8% (inactive) |
| O=C(CCNNC(=O)c1ccncc1)NCc1ccccc1 | 70.1% (inactive) |
| COc1cc2nc(Nc3cccc(F)c3)nc(Nc3cc(C)[nH]n3)c2cc1OC | -54% [20 µM] (active) |
| COc1cc(/C=C/C(=O)c2c(C)n([O-])c3cc(C)c(C)cc3[n+]2=O)cc(OC)c1OC | 32.9% (inactive) |
| Cc1nc2cc(Nc3nc(Nc4ccc(F)cc4)nc(N4CCCC4)n3)ccc2n1Cc1ccccc1 | -41.5% (active) |
| CCOC(=O)C(=CNc1ccccc1Cl)C(=O)OCC | 86.4% (inactive) |
| CC(C)=C1CCC(C)C/C1=N\N=C(N)N (stereo not given) | 104% (inactive) |
| CN1CCOCCOCCOc2ccccc2NC(=O)c2nc(cnc2N)-c2ccc(cc2)S1(=O)=O | -22.2% (active) |
| Cn1cc2c(c1)-c1nc(Nc3ccccc3)ncc1CC2 | 97.3% (inactive) |
| O=C(/C=C/C(Cl)(Cl)Cl)Nc1ccc(Cl)cc1 | 34.5% (inactive) |
| COc1ccc(SC2c3ccc(O)cc3Oc3nc(N)c(C#N)c(N)c32)cc1 (stereo not given) | 46.9% (inactive) |
| c1cncc(CNc2ccccc2-c2nnc(Nc3ccc4c(c3)OCO4)o2)c1 | -22.5% (active) |
